Key:
Experiment in all cases: DAPPL (digital affinity profiling via proximity ligation, sequencing); 10 mM Tris-HCl pH 7.5, 50 mM NaCl, 1 mM DTT, 4% glycerol, room temperature, 30 min; GST-TFs on glutathione beads, 16-mer random dsDNA library, 0.1% formaldehyde crosslink after washing; high values mean tight binding
Details in all cases: protein: recombinant; tags: N-terminal GST; dsDNA, one strand shown
FLI1 = target: T1, FLI1 (Homo sapiens, UniProt Q01543 1-452)
T1 sequence: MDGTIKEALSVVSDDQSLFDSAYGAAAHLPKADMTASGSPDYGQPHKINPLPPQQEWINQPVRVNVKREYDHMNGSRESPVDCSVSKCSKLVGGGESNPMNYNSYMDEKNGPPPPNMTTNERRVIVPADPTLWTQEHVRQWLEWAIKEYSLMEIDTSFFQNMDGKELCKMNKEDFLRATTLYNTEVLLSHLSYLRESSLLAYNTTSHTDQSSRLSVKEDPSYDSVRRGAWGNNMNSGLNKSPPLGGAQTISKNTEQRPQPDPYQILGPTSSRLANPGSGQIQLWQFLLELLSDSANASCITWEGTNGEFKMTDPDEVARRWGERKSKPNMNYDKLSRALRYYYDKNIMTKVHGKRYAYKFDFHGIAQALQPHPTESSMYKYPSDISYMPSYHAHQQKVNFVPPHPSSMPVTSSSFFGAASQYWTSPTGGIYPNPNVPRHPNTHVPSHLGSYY
Procedure, shortened: (§1)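 Each value of binding signal is a hexamer's read frequency for a factor divided by the same hexamer's frequency in the tag-only sample. Barcoded, bead-captured GST fusions of human transcription factors made in yeast were pooled with that sample and incubated with 200 nmole of a random double-stranded 16-mer DNA library in Tris/NaCl/DTT/glycerol buffer at room temperature for 30 min. Washing, 0.1% formaldehyde crosslinking, proximity ligation, PCR and Illumina NextSeq500 sequencing followed.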

ELK1 = target: T2, ELK1 (Homo sapiens, UniProt P19419 1-428)
T2 sequence: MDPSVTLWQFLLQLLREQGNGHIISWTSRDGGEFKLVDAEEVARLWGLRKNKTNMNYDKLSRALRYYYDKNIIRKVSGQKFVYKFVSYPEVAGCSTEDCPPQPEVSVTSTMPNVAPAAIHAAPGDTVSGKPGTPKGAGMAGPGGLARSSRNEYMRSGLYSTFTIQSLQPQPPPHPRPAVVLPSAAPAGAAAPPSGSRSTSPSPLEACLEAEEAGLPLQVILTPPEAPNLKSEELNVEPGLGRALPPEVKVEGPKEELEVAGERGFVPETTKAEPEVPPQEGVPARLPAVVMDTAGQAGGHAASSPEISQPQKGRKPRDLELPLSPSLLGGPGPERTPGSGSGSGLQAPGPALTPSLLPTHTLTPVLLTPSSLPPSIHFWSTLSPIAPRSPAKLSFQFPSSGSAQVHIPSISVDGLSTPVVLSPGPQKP
Procedure, shortened: as §1

GABPA = target: T3, GABPA (Homo sapiens, UniProt Q06546 1-454)
T3 sequence: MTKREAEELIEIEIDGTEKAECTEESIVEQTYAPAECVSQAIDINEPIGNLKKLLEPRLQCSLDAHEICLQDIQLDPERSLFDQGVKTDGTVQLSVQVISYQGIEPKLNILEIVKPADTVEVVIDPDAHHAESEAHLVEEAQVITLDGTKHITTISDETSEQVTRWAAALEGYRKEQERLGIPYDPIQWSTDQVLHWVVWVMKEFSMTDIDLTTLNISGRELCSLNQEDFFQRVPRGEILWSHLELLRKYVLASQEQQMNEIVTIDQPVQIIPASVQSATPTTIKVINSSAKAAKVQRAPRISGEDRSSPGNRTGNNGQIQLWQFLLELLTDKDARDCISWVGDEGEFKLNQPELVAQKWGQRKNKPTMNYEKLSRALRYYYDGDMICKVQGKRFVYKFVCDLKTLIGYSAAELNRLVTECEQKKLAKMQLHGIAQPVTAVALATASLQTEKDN
Procedure, shortened: as §1

ERG = target: T4, ERG (Homo sapiens, UniProt P11308 1-479)
T4 sequence: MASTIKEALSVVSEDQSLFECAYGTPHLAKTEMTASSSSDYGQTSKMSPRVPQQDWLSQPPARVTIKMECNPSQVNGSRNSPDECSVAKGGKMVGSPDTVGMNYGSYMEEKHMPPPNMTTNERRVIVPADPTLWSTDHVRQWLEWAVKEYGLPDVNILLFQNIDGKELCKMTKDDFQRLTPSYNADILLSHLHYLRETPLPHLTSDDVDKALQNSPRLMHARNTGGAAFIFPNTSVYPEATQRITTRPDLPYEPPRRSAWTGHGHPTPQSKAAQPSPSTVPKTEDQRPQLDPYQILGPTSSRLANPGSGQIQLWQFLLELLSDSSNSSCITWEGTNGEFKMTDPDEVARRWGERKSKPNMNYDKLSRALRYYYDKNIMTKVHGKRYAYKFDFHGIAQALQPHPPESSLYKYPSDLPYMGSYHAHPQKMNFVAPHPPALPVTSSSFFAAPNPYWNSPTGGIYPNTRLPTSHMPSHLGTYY
Procedure, shortened: as §1

ELF1 = ELF1 (Homo sapiens, UniProt P32519 1-619)
Procedure, shortened: as §1

EHF = target: T5, EHF (Homo sapiens, UniProt Q9NZC4 1-300)
T5 sequence: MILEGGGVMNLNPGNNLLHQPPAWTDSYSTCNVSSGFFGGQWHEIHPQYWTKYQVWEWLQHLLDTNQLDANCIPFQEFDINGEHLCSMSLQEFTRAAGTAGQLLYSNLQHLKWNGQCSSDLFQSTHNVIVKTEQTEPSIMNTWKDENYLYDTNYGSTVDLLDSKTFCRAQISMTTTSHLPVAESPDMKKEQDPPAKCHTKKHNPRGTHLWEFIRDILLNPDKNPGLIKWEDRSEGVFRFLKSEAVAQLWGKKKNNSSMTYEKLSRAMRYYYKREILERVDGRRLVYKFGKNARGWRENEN
Procedure, shortened: as §1

SPI1 = SPI1 (Homo sapiens, UniProt P17947 1-270)
Procedure, shortened: as §1

SPIB = SPIB (Homo sapiens, UniProt Q01892 1-262)
Procedure, shortened: as §1

ELK3 = target: T6, ELK3 (Homo sapiens, UniProt P41970 1-407)
T6 sequence: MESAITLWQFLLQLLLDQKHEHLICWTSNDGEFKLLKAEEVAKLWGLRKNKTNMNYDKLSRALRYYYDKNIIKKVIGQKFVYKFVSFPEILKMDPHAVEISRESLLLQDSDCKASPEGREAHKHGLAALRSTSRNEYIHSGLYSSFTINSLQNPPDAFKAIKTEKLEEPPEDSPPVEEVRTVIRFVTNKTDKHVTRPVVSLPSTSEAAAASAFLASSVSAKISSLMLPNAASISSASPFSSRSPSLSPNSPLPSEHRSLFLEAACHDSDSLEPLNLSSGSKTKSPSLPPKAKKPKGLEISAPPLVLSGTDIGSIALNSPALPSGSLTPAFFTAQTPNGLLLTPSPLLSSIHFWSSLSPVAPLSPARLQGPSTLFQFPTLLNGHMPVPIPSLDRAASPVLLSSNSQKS
Procedure, shortened: as §1

FEV = target: T7, FEV (Homo sapiens, UniProt Q99581 1-238)
T7 sequence: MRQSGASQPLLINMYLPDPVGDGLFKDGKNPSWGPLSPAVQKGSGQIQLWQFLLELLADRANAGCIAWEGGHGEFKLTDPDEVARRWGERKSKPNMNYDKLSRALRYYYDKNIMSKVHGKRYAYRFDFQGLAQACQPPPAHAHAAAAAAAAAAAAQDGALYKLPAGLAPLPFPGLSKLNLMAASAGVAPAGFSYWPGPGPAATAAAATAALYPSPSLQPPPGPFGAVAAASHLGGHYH
Procedure, shortened: as §1

ETV5 = ETV5 (Homo sapiens, UniProt P41161 1-510)
Procedure, shortened: as §1

SPIC = target: T8, SPIC (Homo sapiens, UniProt Q8N5J4 1-248)
T8 sequence: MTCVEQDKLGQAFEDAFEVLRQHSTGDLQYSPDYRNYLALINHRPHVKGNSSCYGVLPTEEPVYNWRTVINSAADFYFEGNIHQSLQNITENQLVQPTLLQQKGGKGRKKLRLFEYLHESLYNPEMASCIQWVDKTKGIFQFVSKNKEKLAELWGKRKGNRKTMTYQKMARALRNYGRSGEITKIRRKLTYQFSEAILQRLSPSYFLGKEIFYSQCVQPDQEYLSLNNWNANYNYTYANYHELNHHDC
Procedure, shortened: as §1

ELF4 = ELF4 (Homo sapiens, UniProt Q99607 1-663)
Procedure, shortened: as §1

ELK4 = target: T9, ELK4 (Homo sapiens, UniProt P28324-2 1-405)
T9 sequence: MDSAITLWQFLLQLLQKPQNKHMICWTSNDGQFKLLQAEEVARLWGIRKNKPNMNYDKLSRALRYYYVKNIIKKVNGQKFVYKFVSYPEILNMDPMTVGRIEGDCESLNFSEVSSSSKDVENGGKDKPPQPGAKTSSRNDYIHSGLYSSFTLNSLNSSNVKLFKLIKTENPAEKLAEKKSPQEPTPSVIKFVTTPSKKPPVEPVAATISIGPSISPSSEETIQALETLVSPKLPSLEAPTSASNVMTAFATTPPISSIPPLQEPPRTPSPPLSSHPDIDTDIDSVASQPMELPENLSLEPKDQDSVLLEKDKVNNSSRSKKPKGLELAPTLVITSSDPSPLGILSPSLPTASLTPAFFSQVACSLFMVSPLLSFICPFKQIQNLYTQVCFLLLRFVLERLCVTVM
Procedure, shortened: as §1

ETV2 = target: T10, ETV2 (Homo sapiens, UniProt O00321 1-342)
T10 sequence: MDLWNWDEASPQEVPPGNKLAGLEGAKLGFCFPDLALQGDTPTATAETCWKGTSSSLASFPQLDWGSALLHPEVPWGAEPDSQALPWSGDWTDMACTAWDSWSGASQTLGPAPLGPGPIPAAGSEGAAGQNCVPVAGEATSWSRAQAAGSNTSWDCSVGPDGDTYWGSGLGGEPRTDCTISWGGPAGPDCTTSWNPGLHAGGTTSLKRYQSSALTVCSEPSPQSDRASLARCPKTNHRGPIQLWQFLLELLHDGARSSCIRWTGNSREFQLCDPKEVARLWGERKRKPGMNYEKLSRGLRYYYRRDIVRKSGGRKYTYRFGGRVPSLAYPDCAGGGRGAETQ
Procedure, shortened: as §1

ELF3 = target: T11, ELF3 (Homo sapiens, UniProt P78545 1-371)
T11 sequence: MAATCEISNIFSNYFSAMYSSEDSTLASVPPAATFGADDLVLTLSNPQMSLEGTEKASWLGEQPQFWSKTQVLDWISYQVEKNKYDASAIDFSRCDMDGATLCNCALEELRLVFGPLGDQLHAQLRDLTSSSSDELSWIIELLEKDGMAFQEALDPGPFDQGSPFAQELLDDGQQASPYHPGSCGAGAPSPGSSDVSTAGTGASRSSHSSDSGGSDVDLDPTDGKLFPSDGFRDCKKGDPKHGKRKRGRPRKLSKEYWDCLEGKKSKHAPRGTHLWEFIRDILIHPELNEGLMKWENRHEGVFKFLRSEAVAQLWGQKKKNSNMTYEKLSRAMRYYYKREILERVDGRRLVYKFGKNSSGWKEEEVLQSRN
Procedure, shortened: as §1

ETV1 = ETV1 (Homo sapiens, UniProt P50549 1-477)
Procedure, shortened: as §1

Chain of ELF4 (Q99607 whole entry): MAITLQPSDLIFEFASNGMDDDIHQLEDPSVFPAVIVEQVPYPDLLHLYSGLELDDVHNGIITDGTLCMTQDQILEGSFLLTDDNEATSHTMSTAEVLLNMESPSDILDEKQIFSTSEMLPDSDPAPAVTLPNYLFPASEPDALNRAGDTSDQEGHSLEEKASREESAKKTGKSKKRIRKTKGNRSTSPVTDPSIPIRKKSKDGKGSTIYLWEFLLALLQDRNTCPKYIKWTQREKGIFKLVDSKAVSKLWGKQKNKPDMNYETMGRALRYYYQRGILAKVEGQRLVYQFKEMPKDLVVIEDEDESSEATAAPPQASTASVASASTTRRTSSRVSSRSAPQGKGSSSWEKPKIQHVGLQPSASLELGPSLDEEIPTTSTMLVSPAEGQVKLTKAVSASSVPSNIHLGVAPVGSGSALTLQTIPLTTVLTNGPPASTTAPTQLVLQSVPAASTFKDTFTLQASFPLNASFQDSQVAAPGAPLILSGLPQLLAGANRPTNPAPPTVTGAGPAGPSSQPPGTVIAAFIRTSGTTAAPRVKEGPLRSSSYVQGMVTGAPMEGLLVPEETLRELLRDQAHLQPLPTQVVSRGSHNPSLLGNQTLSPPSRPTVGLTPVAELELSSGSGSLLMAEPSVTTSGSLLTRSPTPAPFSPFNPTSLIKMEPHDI
Chain of ETV5 (P41161 whole entry): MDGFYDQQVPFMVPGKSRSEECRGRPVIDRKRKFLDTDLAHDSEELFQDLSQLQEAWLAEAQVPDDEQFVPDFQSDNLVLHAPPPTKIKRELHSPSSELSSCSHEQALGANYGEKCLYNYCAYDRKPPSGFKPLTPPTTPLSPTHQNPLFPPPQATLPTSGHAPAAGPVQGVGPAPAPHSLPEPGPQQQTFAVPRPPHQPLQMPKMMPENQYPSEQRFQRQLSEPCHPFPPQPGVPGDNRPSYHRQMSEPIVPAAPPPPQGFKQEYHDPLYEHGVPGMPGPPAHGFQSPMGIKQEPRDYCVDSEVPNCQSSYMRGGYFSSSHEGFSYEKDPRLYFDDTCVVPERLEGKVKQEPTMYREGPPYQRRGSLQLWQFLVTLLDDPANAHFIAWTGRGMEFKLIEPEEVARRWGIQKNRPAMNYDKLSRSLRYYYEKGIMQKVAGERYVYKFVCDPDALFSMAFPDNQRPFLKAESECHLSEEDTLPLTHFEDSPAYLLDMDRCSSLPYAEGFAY
Chain of ETV1 (P50549 whole entry): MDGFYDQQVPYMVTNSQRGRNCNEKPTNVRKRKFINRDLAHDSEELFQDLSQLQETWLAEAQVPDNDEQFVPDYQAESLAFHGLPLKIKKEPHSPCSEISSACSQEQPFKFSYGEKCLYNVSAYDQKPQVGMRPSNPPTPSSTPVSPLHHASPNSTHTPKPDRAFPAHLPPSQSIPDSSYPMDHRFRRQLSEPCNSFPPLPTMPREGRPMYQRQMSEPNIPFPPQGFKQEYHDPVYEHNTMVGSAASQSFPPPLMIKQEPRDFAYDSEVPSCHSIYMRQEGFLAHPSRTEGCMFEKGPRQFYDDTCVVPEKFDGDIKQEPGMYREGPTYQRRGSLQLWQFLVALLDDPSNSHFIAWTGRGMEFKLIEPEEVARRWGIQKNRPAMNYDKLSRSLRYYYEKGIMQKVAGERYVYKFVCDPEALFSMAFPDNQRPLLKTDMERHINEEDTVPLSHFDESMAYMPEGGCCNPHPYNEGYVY
Chain of SPIB (Q01892 whole entry): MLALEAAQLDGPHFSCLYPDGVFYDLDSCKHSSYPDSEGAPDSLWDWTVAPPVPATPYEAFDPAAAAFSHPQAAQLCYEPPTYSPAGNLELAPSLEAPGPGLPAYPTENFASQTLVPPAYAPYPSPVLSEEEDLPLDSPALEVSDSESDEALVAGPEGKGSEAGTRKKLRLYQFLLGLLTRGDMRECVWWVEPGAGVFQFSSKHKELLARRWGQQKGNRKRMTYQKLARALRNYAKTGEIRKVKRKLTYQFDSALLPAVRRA
Chain of ELF1 (P32519 whole entry): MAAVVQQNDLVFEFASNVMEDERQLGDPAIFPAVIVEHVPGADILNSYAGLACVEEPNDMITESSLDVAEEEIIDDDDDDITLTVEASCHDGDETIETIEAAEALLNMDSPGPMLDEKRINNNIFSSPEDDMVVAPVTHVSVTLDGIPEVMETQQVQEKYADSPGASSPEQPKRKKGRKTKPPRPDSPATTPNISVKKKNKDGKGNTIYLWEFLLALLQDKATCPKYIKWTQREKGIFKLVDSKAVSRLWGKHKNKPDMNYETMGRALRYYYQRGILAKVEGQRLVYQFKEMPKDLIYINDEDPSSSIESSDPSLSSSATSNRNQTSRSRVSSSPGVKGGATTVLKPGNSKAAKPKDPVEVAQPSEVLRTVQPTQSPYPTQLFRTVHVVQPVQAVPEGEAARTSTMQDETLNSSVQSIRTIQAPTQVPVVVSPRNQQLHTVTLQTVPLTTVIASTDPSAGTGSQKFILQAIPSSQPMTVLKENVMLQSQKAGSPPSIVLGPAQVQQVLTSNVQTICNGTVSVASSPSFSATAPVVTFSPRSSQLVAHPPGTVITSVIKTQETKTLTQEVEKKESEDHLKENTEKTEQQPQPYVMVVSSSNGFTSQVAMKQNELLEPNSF

In the case of CGTCCG, the binding signal (FLI1) is reported as 1.31 fold enrichment (6-mer frequency, TF over GST control), the binding signal (ELK1) is reported as 1.27 fold enrichment (6-mer frequency, TF over GST control) and the binding signal (GABPA) is reported as 1.24 fold enrichment (6-mer frequency, TF over GST control). For the same sequence, the binding signal (ERG) was 1.27 fold enrichment (6-mer frequency, TF over GST control), the binding signal (ELF1) was 1.28 fold enrichment (6-mer frequency, TF over GST control) and the binding signal (EHF) was 1.36 fold enrichment (6-mer frequency, TF over GST control). The binding signal (SPI1) was 1.08 fold enrichment (6-mer frequency, TF over GST control), the binding signal (SPIB) was 1.41 fold enrichment (6-mer frequency, TF over GST control) and the binding signal (ELK3) was 1.36 fold enrichment (6-mer frequency, TF over GST control). For the same sequence, the binding signal (FEV) was 1.48 fold enrichment (6-mer frequency, TF over GST control), the binding signal (ETV5) was 1.23 fold enrichment (6-mer frequency, TF over GST control) and the binding signal (SPIC) was 1.37 fold enrichment (6-mer frequency, TF over GST control). The binding signal (ELF4) was 1.26 fold enrichment (6-mer frequency, TF over GST control), the binding signal (ELK4) was 1.17 fold enrichment (6-mer frequency, TF over GST control) and the binding signal (ETV2) was 1.16 fold enrichment (6-mer frequency, TF over GST control). The binding signal (ELF3) was 1.26 fold enrichment (6-mer frequency, TF over GST control) and the binding signal (ETV1) was 1.38 fold enrichment (6-mer frequency, TF over GST control).
